The whole screen tested about 360,000 compounds, of which about 10,000 (2.8%) were called active. About 4% were inconclusive and are not listed. Many of the other results were omitted from the sample, so actives are more common in it than they were. Values without a mark were called inactive. Calls follow the shape of the dose curve; as a rule, active = well fitted inhibition curve with a large enough effect; inconclusive = small, poorly fitted or top-dose-only effect; inactive = flat fitted curve, though single readings scatter.
These compounds were tested against Serine/threonine-protein kinase PLK1 (Homo sapiens) (UniProt P53350) (assay: qHTS for Inhibitors of PLK1-PDB (polo-like kinase 1 - polo-box domain): Primary Screen). Details: Plk1 PBD binding of FITC phosphopeptide, fluorescence polarization.
Sequence of Serine/threonine-protein kinase PLK1 (Homo sapiens) (P53350 whole entry, looked up, the tested form may be a part): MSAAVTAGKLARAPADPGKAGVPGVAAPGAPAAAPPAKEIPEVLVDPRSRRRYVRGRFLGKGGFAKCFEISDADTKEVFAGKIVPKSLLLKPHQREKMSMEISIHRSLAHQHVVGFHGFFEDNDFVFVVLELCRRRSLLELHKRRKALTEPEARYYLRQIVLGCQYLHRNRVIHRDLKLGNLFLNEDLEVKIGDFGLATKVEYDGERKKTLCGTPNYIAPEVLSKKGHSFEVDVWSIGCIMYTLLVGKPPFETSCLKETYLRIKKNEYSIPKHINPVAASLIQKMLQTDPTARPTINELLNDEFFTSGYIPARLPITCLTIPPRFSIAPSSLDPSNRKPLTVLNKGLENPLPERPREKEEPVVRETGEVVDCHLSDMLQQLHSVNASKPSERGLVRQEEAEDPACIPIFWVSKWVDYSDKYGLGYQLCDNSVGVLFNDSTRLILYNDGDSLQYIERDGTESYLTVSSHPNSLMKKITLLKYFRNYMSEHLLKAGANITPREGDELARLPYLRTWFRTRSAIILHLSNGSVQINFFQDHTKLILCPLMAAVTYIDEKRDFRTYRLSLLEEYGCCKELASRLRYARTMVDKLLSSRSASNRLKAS
% is scaled to controls: 0 for no effect and ±100 for the full control effect; potency is read from the fitted curve at half-maximal effect.
Also: nearly all actives have a fitted effect of over 65% in size.
For max response, negative = inhibition in this document: series mostly up to about 57 µM.

| SMILES | max response, negative = inhibition | Potency |
| --- | --- | --- |
| COC(=O)[C@@]12C[C@@H](CC(=O)NCc3cccc(C(F)(F)F)c3)C(=O)N(Cc3ccco3)C1=CCC(C)(C)C2 | -2.23% | – |
| COc1ccc(S(=O)(=O)NC(=O)C2(C)CCN2C(=O)c2ccccc2CCc2ccccc2)cc1 (stereo not given) | -9.6% | – |
| CCOC(=O)c1c(NC(=O)CN2C(=O)NC3(CCC(C)CC3)C2=O)sc(C)c1CC (stereo not given) | -5.1% | – |
| CC1(Cc2cccc(C#N)c2)C(=O)Nc2ccc(-c3cccc(C(F)(F)F)c3)cc21 (stereo not given) | -6.86% | – |
| CCOc1cc(C=NNC(=O)CCCC(=O)NN=Cc2ccc(O)c(OCC)c2)ccc1O | -0.399% | – |
| CCN1CCC2(CC1)N=C(c1ccc(F)cc1)C(=S)N2C(=O)c1ccc(C)cc1 | – | 15 µM (active) |
| COc1ccc(NC(=O)Cn2c(-c3ccc(OC)cc3)cn(-c3ccc(C)cc3)c2=O)cc1 | -2.89% | – |
| N#Cc1c(C(F)(F)F)cc(-c2ccccc2)nc1SCC(=O)N1CCOCC1 | -6.59% | – |
| CN(Cc1ccc(F)cc1)C(=O)COc1ccc2ccccc2c1 | -5.68% | – |
| Cc1[nH]c2ccccc2c1C(=O)CN1CCCC(C)C1 (stereo not given) | -2.14% | – |
| CC1=C(C(=O)N(C(C)C)C(C)C)CC(CC(=O)NCC2CCCCC2)C(=O)N1Cc1ccccc1 (stereo not given) | -4.13% | – |
| O=C(Nc1ccc(Cl)cn1)c1ccccc1-c1ccccc1 | -6.02% | – |
| COC(=O)c1ccc(/C=C2/C(=O)Oc3ccccc32)cc1 | -0.125% | – |
| Cc1sc2ncnc(SCC(=O)NC3CCS(=O)(=O)C3)c2c1C (stereo not given) | -10.2% | – |
| COc1ccc(C(=O)NC(=O)CSc2nnc(-c3ccco3)n2-c2ccccc2)cc1 | -12.5% | – |
| CN(C)C(CNC(=O)c1cc(Br)c(Br)s1)c1ccco1 (stereo not given) | -5.95% | – |
| O=C(CCN1CCCCC1)Nc1ccc(F)c(F)c1 | -0.714% | – |
| O=C1Nc2cc(C(=O)N3CCN(c4ccc(F)cc4)CC3)ccc2NC1CSCc1cccc(F)c1 (stereo not given) | – | 29.9 µM (active) |
| COC(=O)c1nc(NC(=O)c2ccccc2)n[nH]1 | – | 26.7 µM (active) |
| Cc1ccc(/C=C2\CCn3c2nc2cc(C(=O)O)ccc2c3=O)c(C)c1 | -12.7% | – |
| COC(=O)/C=C\C(=O)Nc1cccc([N+](=O)[O-])c1 | – | 5.97 µM (active) |
| COc1ccc(CC(N)c2csc(NC(=O)Nc3ccc(C(C)C)cc3)n2)cc1 (stereo not given) | -5.6% | – |
| Nc1ccc(S(=O)(=O)Nc2nccc(/C=C/c3ccc(Br)s3)n2)cc1 | – | 9.47 µM (active) |
| CCc1cccc(C)c1NC(=O)CSc1nnc(-c2ccco2)n1N | -0.459% | – |
| C/C=N/NC(=O)CCCC(=O)N/N=C/C | – | 29.9 µM (active) |
| Cc1cccc(C)c1Cn1c(C)c(C(=O)NCc2cccc(Cl)c2)sc1=O | -19.8% | – |
| CC1(C(=O)NCc2ccc3c(c2)OCO3)CCN1C(=O)Cc1cccs1 (stereo not given) | 10.1% | – |
| COc1ccc(C2/C(=C(/O)c3ccccc3)C(=O)C(=O)N2C)c(OC)c1 (stereo not given) | 0.389% | – |

| SMILES | max response, negative = inhibition | Potency |
| --- | --- | --- |
| Nc1ncnc2c1ncn2[C@@H]1O[C@H](C(=O)NCC(F)(F)F)[C@@H](O)[C@H]1O | -5.72% | – |
| CCCCNC(=O)C[C@@H]1C[C@@]2(C(=O)OCC)CCC=C2N(Cc2cccc3ccccc23)C1=O | -0.117% | – |
| CC(=O)NC(c1ccccc1)c1nc(-c2ccccc2C)cs1 (stereo not given) | -5.3% | – |
| COc1ccc(-n2cc(-c3ccccc3)c3c(=S)nc[nH]c32)cc1 | -12.3% | – |
| O=[N+]([O-])c1ccc(N=Cc2c(O)ccc3ccccc23)cc1 | – | 29.9 µM (active) |
| CN(C)c1ccc(C(=S)N2CCN(C(=S)Nc3ccc(Cl)cc3)CC2)cc1 | – | 6.7 µM (active) |
| CCOC(=O)N1C(=O)C[C@](Sc2ccc(C)cc2)(C(=O)OC)[C@H]1c1ccccc1 | -3.98% | – |
| O=C(CC1SC(=Nc2ccccc2)N(Cc2ccccn2)C1=O)Nc1cccc(Cl)c1 (stereo not given) | – | 29.9 µM (active) |
| O=S1(=O)CC(N2CCN(Cc3ccccc3F)CC2)CN1Cc1cn(Cc2cccc(C(F)(F)F)c2)nn1 (stereo not given) | -2.54% | – |
| S=c1ccc2ccccc2[nH]1 | – | 10.6 µM (active) |
| COc1ccc(CCN2CC(C(=O)OCC(=O)NCc3ccccc3Cl)CC2=O)cc1OC (stereo not given) | -3.96% | – |
| CCOC(=O)C1C(C)C(C(C)(C)C)N(S(=O)(=O)c2ccc(C)cc2)C1c1ccccc1 (stereo not given) | -10.1% | – |
| C#Cc1ccc(NC(=O)C2(C)CCN2C(=O)Cc2ccc(-c3ccccc3)cc2)cc1 (stereo not given) | 7.1% | – |
| O=c1[nH]c2ccccc2n1C1CCN(CCOc2ccccc2)CC1 | 0.342% | – |
| COc1ccc(N2CCN(C(=O)c3cccs3)CC2)cc1 | 0.204% | – |
| CCCCN1C(=O)C(CC(=O)NCc2cccs2)CC(C(=O)N2CCCCCC2)=C1C (stereo not given) | -3.48% | – |
| O=C(Nc1ccccc1-c1ccccc1)c1cccs1 | – | 4.23 µM (active) |
| OC(c1ccc(Cl)cc1)c1ncc(-c2ccc(Cl)cc2)[nH]1 (stereo not given) | 5.29% | – |
| CC(=O)c1cccc(-c2cnc3c(NC=O)cc(-c4ccc(N5CCN(C)CC5)cc4)cn23)c1 | 2.15% | – |
| O=C(Nn1c(SCc2ccc([N+](=O)[O-])cc2)nc2ccccc2c1=O)c1ccc(F)cc1 | -14.4% | – |
| COc1ccc(S(=O)(=O)N(C)C)cc1NC(=O)CSc1ncccn1 | – | 15 µM (active) |
| C[C@H](NC(=O)[C@@H]1CCCN1C(=O)[C@@H]1CCCN1C(=O)c1ccccc1)c1ccccc1 | -0.0066% | – |
| COc1ccc(C2CC(c3cccc(OC)c3)=NN2c2ccc(S(N)(=O)=O)cc2)cc1 (stereo not given) | -4.37% | – |
| CCc1ccc(NC(=O)C(=O)NNC(=O)c2cccs2)cc1 | -20.4% | – |
| COc1c(C(=O)N2CCCC2)ccc2ccccc12 | -0.934% | – |
| COc1cccc2cc(-c3cc(=O)oc4cc(C)c(O)cc34)oc12 | -14.5% | – |
| Cc1ccc(-c2nc3c(Cl)cc(C(F)(F)F)cn3c2Cc2cccc(Cl)c2)cc1 | 4.46% | – |

Reference: PubChem BioAssay AID720504 (National Center for Advancing Translational Sciences (NCATS), 2013)
